The panel holds about 83,000 compounds, 20% with a hit somewhere; the sample as a whole holds those more often.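 Growth was measured after 48 h exposure to one concentration of compound in 96-well plates. Values under 10 count as active.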 Values without a mark were called inactive. Activity calls are given as the source filed them.
test system: NCI-H460 lung; assay: NCI-60 one-dose screen, 48 h (100 = growth as untreated, 0 = no growth, -100 = all killed); conditions: 10 µM unless noted

Row | SMILES | growth
1 | CO[C@H]1CC(c2ccc[nH]2)=N[C@]12O[C@@H](C)C[C@@H]1CCCCCCCc3ccc([nH]3)[C@H]12 | 17%
2 | COc1ccc2c(O)cc3c(c2c1)[C@H](CCl)CN3C(=O)c1cc2cc(NC(=O)CCN3CCOCC3)ccc2[se]1 | -7.37% (active)
3 | O=c1c(/C=C/c2c(O)ccc3ccccc23)nnc2sc(-c3cccc([N+](=O)[O-])c3)nn12 | 26.5%
4 | CC1(C)CCC[C@]23C(=O)O[C@](O)(C(=O)C4=C[C@@](C)(/C=C/CCCc5ccc6ccc7cccc8ccc5c6c78)CC[C@@]42O)[C@@H]13 | -74.5% (active)
5 | CCOC(=O)CC1C(CNC(=O)NC)OC(n2cnc3c(NC(=O)Nc4ccccc4)ncnc32)C1O[Si](C)(C)C(C)(C)C (stereo not drawn) | 47.6%
6 | COc1ccc(-c2ccc(-c3ccc(C(=N)N)nc3)s2)cc1 | -85.1% (active)
7 | COc1ccc(Cn2cc3c(c2)-c2oncc2CC3)cc1 | 39.9%
8 | O=[N+]([O-])c1ccc(Oc2cccc3c(Oc4ccc([N+](=O)[O-])cc4[N+](=O)[O-])cccc23)c([N+](=O)[O-])c1 | 93.4%
9 | CCCCCN(CCCCC)CC(O)c1c(Cl)ccc2ccccc12 (stereo not drawn) | 66.5%
10 | Cn1cc(-c2csc(-c3cn(C)c4ccc(F)cc34)n2)c2cnccc21 | -73.8% (active)
11 | CNC1=C([N+](=O)[O-])C(c2ccc(OC)cc2)C(C#N)=C(c2ccc[nH]2)O1 (stereo not drawn) | 100%
12 | Cc1cc(C(=O)Nc2cc(Nc3ncccc3-c3ncnc4nc[nH]c34)ccc2F)cc(C(C)(C)C#N)c1 | 33.4%
13 | COC(=O)CNC(=O)c1ccc(NC(=O)c2[nH]c(C)c(Cl)c2Cl)c(O[C@H]2CCNC2)c1 | 108%
14 | FC(F)(F)c1cccc(-c2nnn(Cc3cc(-c4cccc(Cl)c4)no3)n2)c1 | 103%
15 | O=C(Nc1ncc(Cc2ccccc2)s1)c1ccc2c(c1)OCCO2 | 5.11% (active)
16 | CCOC(=O)c1ccc2c(c1)[n+](=O)c(C(C)=O)c(C(F)(F)F)n2[O-] | -50.7% (active)
17 | O=C(Nc1ccccc1C(F)(F)F)C1=NCCCCN1 | 105%
18 | CCCCCC(C)(O)C(C(=O)O)c1ccccc1 (stereo not drawn) | 109%
19 | Nc1ncnc2c1N=C(c1ccc([N+](=O)[O-])cc1)CC(c1ccc3c(c1)OCO3)N2 (stereo not drawn) | 96.2%
20 | COc1cc2c(cc1OC)CC[N+](CCC[N+](C)(C)C)=C2 | 109%

Row | SMILES | growth
21 | O=C1Nc2ccccc2/C1=C/c1cccn1CCCCCCn1c2ccccc2c(=O)c2ccccc21 | 90.7%
22 | CCCS(=O)(=O)Nc1cccc(Nc2ncnc3cc(NC(=O)CCl)ccc23)c1Cl | -41.1% (active)
23 | Cc1ccc(C23CCC(=O)N2CCc2cncn23)cc1 (stereo not drawn) | 110%
24 | Cc1ccc(-c2nn(CC(=O)N3CCOCC3)c(N)c2C#N)cc1 | 106%
25 | COC(=O)[C@H](C)NC(=O)[C@@H]1CCCN1C(=O)CNC(=O)[C@H](C)N | 106%
26 | O=C1c2c(c3c4cccnc4[nH]c3c3ccc4ccccc4c23)C(=O)N1O | 32.4%
27 | C#CCOc1cccc(Nc2ncnc3c(NC(=O)CCl)cccc23)c1 | 51.2%
28 | COc1ccc(CNc2c3ccccc3nc3ccccc23)cc1OC | 6.17% (active)
29 | COc1ccc(-c2csc(NC(=O)CSc3nc(C)cc(=O)[nH]3)n2)cc1 | 107%
30 | O=C(CNc1ncco1)Nc1ccc(S(=O)(=O)c2ccc(NC(=O)CNc3ncco3)cc2)cc1 | -60.4% (active)
31 | Cc1c2cnccc2c(C)c2c1c1cc(C(=O)O)ccc1n2C | 1.58% (active)
32 | COc1ccc(-c2cn(Cc3ccc4c(Br)cc(Br)c(O)c4n3)nn2)cc1 | 105%
33 | COC(=O)c1c(C(=O)OC)c2ccc3c4ncccc4ccc3n2c1C(=O)c1ccc(C)cc1 | 101%
34 | O=[N+]([O-])c1ccc(N/N=C\c2cc(Cl)ccc2O)nc1 | 12.8%
35 | COc1ccc(C(=O)/C=C/c2ccc(C)cc2)cc1S(N)(=O)=O | 53.5%
36 | CN1CCN(CC(=O)N(C)c2ccc(N=C(c3ccccc3)c3c(O)[nH]c4ccc([N+](=O)[O-])cc34)cc2)CC1 | 54.5%
37 | C=CC(=O)NCc1cccc(Nc2ncc(Br)c(NCCCNC(=O)C3CCC3)n2)c1 | -41.9% (active)
38 | Nc1nc(N)c2c(n1)NC(c1cccc(Nc3ccnc4cc(C(F)(F)F)ccc34)c1)CC(c1ccc(Cl)cc1)=N2 (stereo not drawn) | 20.4%
39 | C=C(C[n+]1ccccc1)[C@@H]1CC[C@]2(C(=O)OC)CC[C@]3(C)[C@H](CC[C@@H]4[C@@]5(C)CCC(=O)C(C)(C)[C@@H]5CC[C@]43C)[C@@H]12 | 98.3%

test system: HOP-92 NSCLC; assay: as above; conditions: 10 µM unless noted

Row | SMILES | growth
40 | CO[C@H]1CC(c2ccc[nH]2)=N[C@]12O[C@@H](C)C[C@@H]1CCCCCCCc3ccc([nH]3)[C@H]12 | 10.3%
41 | COc1ccc2c(O)cc3c(c2c1)[C@H](CCl)CN3C(=O)c1cc2cc(NC(=O)CCN3CCOCC3)ccc2[se]1 | 94.8%
42 | O=c1c(/C=C/c2c(O)ccc3ccccc23)nnc2sc(-c3cccc([N+](=O)[O-])c3)nn12 | 65.7%
43 | CC1(C)CCC[C@]23C(=O)O[C@](O)(C(=O)C4=C[C@@](C)(/C=C/CCCc5ccc6ccc7cccc8ccc5c6c78)CC[C@@]42O)[C@@H]13 | -83.9% (active)
44 | CCOC(=O)CC1C(CNC(=O)NC)OC(n2cnc3c(NC(=O)Nc4ccccc4)ncnc32)C1O[Si](C)(C)C(C)(C)C (stereo not drawn) | 63.1%
45 | COc1ccc(-c2ccc(-c3ccc(C(=N)N)nc3)s2)cc1 | 77.9%
46 | COc1ccc(Cn2cc3c(c2)-c2oncc2CC3)cc1 | 70.1%
47 | O=[N+]([O-])c1ccc(Oc2cccc3c(Oc4ccc([N+](=O)[O-])cc4[N+](=O)[O-])cccc23)c([N+](=O)[O-])c1 | 62%
48 | CCCCCN(CCCCC)CC(O)c1c(Cl)ccc2ccccc12 (stereo not drawn) | 68.1%
49 | Cn1cc(-c2csc(-c3cn(C)c4ccc(F)cc34)n2)c2cnccc21 | 70.8%
50 | CNC1=C([N+](=O)[O-])C(c2ccc(OC)cc2)C(C#N)=C(c2ccc[nH]2)O1 (stereo not drawn) | 96.2%
51 | Cc1cc(C(=O)Nc2cc(Nc3ncccc3-c3ncnc4nc[nH]c34)ccc2F)cc(C(C)(C)C#N)c1 | -13.4% (active)
52 | COC(=O)CNC(=O)c1ccc(NC(=O)c2[nH]c(C)c(Cl)c2Cl)c(O[C@H]2CCNC2)c1 | 99%
53 | FC(F)(F)c1cccc(-c2nnn(Cc3cc(-c4cccc(Cl)c4)no3)n2)c1 | 100%
54 | O=C(Nc1ncc(Cc2ccccc2)s1)c1ccc2c(c1)OCCO2 | 57.8%
55 | CCOC(=O)c1ccc2c(c1)[n+](=O)c(C(C)=O)c(C(F)(F)F)n2[O-] | -29.9% (active)
56 | O=C(Nc1ccccc1C(F)(F)F)C1=NCCCCN1 | 97.9%
57 | CCCCCC(C)(O)C(C(=O)O)c1ccccc1 (stereo not drawn) | 94.1%
58 | Nc1ncnc2c1N=C(c1ccc([N+](=O)[O-])cc1)CC(c1ccc3c(c1)OCO3)N2 (stereo not drawn) | 34%
59 | COc1cc2c(cc1OC)CC[N+](CCC[N+](C)(C)C)=C2 | 96.1%

Row | SMILES | growth
60 | O=C1Nc2ccccc2/C1=C/c1cccn1CCCCCCn1c2ccccc2c(=O)c2ccccc21 | 56.4%
61 | CCCS(=O)(=O)Nc1cccc(Nc2ncnc3cc(NC(=O)CCl)ccc23)c1Cl | -85.9% (active)
62 | Cc1ccc(C23CCC(=O)N2CCc2cncn23)cc1 (stereo not drawn) | 87.2%
63 | Cc1ccc(-c2nn(CC(=O)N3CCOCC3)c(N)c2C#N)cc1 | 111%
64 | COC(=O)[C@H](C)NC(=O)[C@@H]1CCCN1C(=O)CNC(=O)[C@H](C)N | 89%
65 | O=C1c2c(c3c4cccnc4[nH]c3c3ccc4ccccc4c23)C(=O)N1O | 81.7%
66 | C#CCOc1cccc(Nc2ncnc3c(NC(=O)CCl)cccc23)c1 | -62.1% (active)
67 | COc1ccc(CNc2c3ccccc3nc3ccccc23)cc1OC | -9.67% (active)
68 | COc1ccc(-c2csc(NC(=O)CSc3nc(C)cc(=O)[nH]3)n2)cc1 | 95.5%
69 | O=C(CNc1ncco1)Nc1ccc(S(=O)(=O)c2ccc(NC(=O)CNc3ncco3)cc2)cc1 | 81%
70 | Cc1c2cnccc2c(C)c2c1c1cc(C(=O)O)ccc1n2C | -3.06% (active)
71 | COc1ccc(-c2cn(Cc3ccc4c(Br)cc(Br)c(O)c4n3)nn2)cc1 | 80.3%
72 | COC(=O)c1c(C(=O)OC)c2ccc3c4ncccc4ccc3n2c1C(=O)c1ccc(C)cc1 | 91.7%
73 | O=[N+]([O-])c1ccc(N/N=C\c2cc(Cl)ccc2O)nc1 | 59.7%
74 | COc1ccc(C(=O)/C=C/c2ccc(C)cc2)cc1S(N)(=O)=O | 41.2%
75 | CN1CCN(CC(=O)N(C)c2ccc(N=C(c3ccccc3)c3c(O)[nH]c4ccc([N+](=O)[O-])cc34)cc2)CC1 | 87.9%
76 | C=CC(=O)NCc1cccc(Nc2ncc(Br)c(NCCCNC(=O)C3CCC3)n2)c1 | -11.5% (active)
77 | Nc1nc(N)c2c(n1)NC(c1cccc(Nc3ccnc4cc(C(F)(F)F)ccc34)c1)CC(c1ccc(Cl)cc1)=N2 (stereo not drawn) | 34.5%
78 | C=C(C[n+]1ccccc1)[C@@H]1CC[C@]2(C(=O)OC)CC[C@]3(C)[C@H](CC[C@@H]4[C@@]5(C)CCC(=O)C(C)(C)[C@@H]5CC[C@]43C)[C@@H]12 | 67.4%
